“And” between values parts separate entries of the source, which are not always exact repeats. Equal entries are not always repeated. Compounds without any hit were thinned out: in the full panel of roughly 79,000, 15% have a hit. The source made the active and inactive calls. Cut-off read from the data, not from the text of the source: active = growth inhibition above about 70%; inactive = the rest.
Tests used:
[1] = NCI Yeast Anticancer Drug Screen. Data for the wt1 strain (AID 149);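 note: 0% = growth of vehicle-treated wt1 cultures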; settings: S. cerevisiae wt1 strain (SPY 50644) growth inhibition, stronger effect = higher value
In short: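 Using yeast strain wt1, compound-induced growth inhibition was determined against vehicle-treated cultures.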

[2] = NCI Yeast Anticancer Drug Screen. Data for the rad50EPP+ strain (AID 151);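 note: 0% = growth of vehicle-treated control cultures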; settings: S. cerevisiae rad50 mutant strain, stronger effect = higher value
In short: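 Compounds were applied to the rad50EPP+ yeast strain, which bears a defined DNA repair alteration, and growth inhibition was determined relative to vehicle-treated cultures.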

[3] = NCI Yeast Anticancer Drug Screen. Data for the rad50 strain (AID 155);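 note: 0% = growth of vehicle-only cultures of the same strain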; settings: S. cerevisiae rad50 strain growth inhibition, stronger effect = higher value
In short: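 Relative growth inhibition (compound vs vehicle) was measured in yeast with a defined repair-gene alteration.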

[4] = NCI Yeast Anticancer Drug Screen. Data for the mec2-1 strain (AID 157); settings: S. cerevisiae mec2-1 strain, stronger effect = higher value
In short: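 Strain: mec2-1 (DNA repair/cell cycle alteration). Compound exposure, then growth measured; inhibition expressed relative to vehicle.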

[5] = NCI Yeast Anticancer Drug Screen. Data for the rad14 strain (AID 159);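 note: 0% = growth of vehicle-treated control cultures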; settings: S. cerevisiae rad14 strain growth inhibition, stronger effect = higher value
In short: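 Screen for anticancer potential: a yeast strain altered in DNA damage repair is grown with compound, and reduced growth is quantified against vehicle controls.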

[6] = NCI Yeast Anticancer Drug Screen. Data for the sgs1 mgt1 strain (AID 161);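 note: 0% = growth of cultures given vehicle only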; settings: S. cerevisiae sgs1 mgt1 strain, stronger effect = higher value
In short: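 Read-out: growth inhibition vs vehicle controls. Cells: mutant yeast strain deficient in DNA damage repair.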

[7] = NCI Yeast Anticancer Drug Screen. Data for the CLN2oe strain (AID 163);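 note: 0% = growth of vehicle-only control cultures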; settings: S. cerevisiae CLN2oe strain, stronger effect = higher value
In short: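 Growth of a genetically modified yeast strain is measured after compound exposure and compared with cultures given vehicle alone.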

[8] = NCI Yeast Anticancer Drug Screen. Data for the cln2 rad14 strain (AID 165);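 note: 0% = growth equal to vehicle treated cultures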; settings: S. cerevisiae cln2 rad14 strain, stronger effect = higher value
In short: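 Compounds are applied to the cln2 rad14 yeast strain, and growth is then compared with that of vehicle-treated cultures to give inhibition.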

[9] = NCI Yeast Anticancer Drug Screen. Data for the bub3 strain (AID 167); settings: S. cerevisiae bub3 mutant strain, stronger effect = higher value
In short: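 Screening used yeast with an engineered genetic alteration affecting cell cycle control. Compound-exposed cultures were compared with vehicle cultures, and reduced growth was taken as inhibition.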

[10] = NCI Yeast Anticancer Drug Screen. Data for the wt2 strain (AID 169);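 note: 0% = growth of vehicle-treated yeast cultures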; settings: S. cerevisiae wt2 strain growth inhibition, stronger effect = higher value
In short: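 This strain belongs to a panel of yeast strains with defined genetic alterations in DNA damage repair or cell cycle control. Compounds are applied, and growth inhibition is measured against vehicle-treated cultures.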

[11] = NCI Yeast Anticancer Drug Screen. Data for the mlh1 strain (AID 171);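 note: 0% = growth of vehicle-treated control cultures of the same strain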; settings: S. cerevisiae mlh1 strain growth inhibition, stronger effect = higher value
In short: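 Growth of the mutant yeast strain after compound exposure, expressed as inhibition relative to vehicle-only controls.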

[12] = NCI Yeast Anticancer Drug Screen. Data for the sgs1 strain (AID 173);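 note: 0% = growth of vehicle-only control cultures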; settings: S. cerevisiae sgs1 mutant, stronger effect = higher value
In short: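 Growth of a yeast strain bearing a defined genetic alteration is measured after compound treatment. Inhibition is expressed relative to vehicle-only controls.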

[13] = NCI Yeast Anticancer Drug Screen. Data for the mlh1 rad18 strain (AID 175); settings: S. cerevisiae mlh1 rad18 strain growth inhibition, stronger effect = higher value
In short: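 Read-out is yeast growth inhibition, calculated against vehicle-only controls. The compound was applied to a strain engineered with DNA damage repair alterations.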

[14] = NCI Yeast Anticancer Drug Screen. Data for the rad18 strain (AID 177); settings: S. cerevisiae rad18 mutant growth inhibition, stronger effect = higher value
In short: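 Growth of the mutant yeast strain after compound exposure, normalised to vehicle-only cultures.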

[15] = NCI Yeast Anticancer Drug Screen. Data for the mgt1 strain (AID 153); settings: S. cerevisiae mgt1 mutant growth inhibition, stronger effect = higher value
In short: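 Strain: mgt1 yeast, one of a set carrying defined DNA damage repair or cell cycle control alterations. Compound-treated growth compared with vehicle.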

[16] = at 5.0 µM (retest, dose inferred, filed as 0.5)
[17] = at 50.0 µM (retest, dose inferred, filed as 5.0)

Measured: growth inhibition

COc1ccc2nc(N/N=C/c3sccc3C)cc(C)c2c1
inactive: [1]; at 1.2 µM -39% | [1]; at 3.7 µM -32% | [1]; at 11.0 µM -6% | [2]; at 1.2 µM -18% | [2]; at 3.7 µM -19% | [2]; at 11.0 µM -21% | [2]; at 33.0 µM 15% | [3]; at 1.2 µM -22% | [3]; at 3.7 µM -27% | [3]; [16] 4% | [3]; at 11.0 µM -12% | [3]; [17] 68% | [4]; at 1.2 µM -13% | [4]; at 3.7 µM 4% | [4]; [16] -10% | [4]; at 11.0 µM 12% | [4]; [17] 56% | [5]; at 1.2 µM -50% | [5]; at 3.7 µM -19% | [5]; at 11.0 µM -21% | [7]; at 1.2 µM -2% | [7]; at 3.7 µM -6% | [7]; at 11.0 µM -1% | [9]; at 1.2 µM 12% | [9]; at 3.7 µM 14% | [9]; at 11.0 µM 38% | [10]; at 1.2 µM 18% | [10]; at 3.7 µM 4% | [10]; at 11.0 µM 27% | [11]; at 1.2 µM 8% | [11]; at 3.7 µM -3% | [11]; at 11.0 µM 35% | [12]; at 1.2 µM -30% | [12]; at 3.7 µM -45% | [12]; at 11.0 µM -16% | [13]; [16] -5% | [14]; at 1.2 µM 5% | [14]; at 3.7 µM 16% | [14]; at 11.0 µM 8%
active: [1]; at 33.0 µM 96% | [1]; at 100.0 µM 95% | [2]; at 100.0 µM 76% | [3]; at 33.0 µM 94% | [3]; at 50.0 µM 85.5% | [3]; at 100.0 µM 94% | [4]; at 33.0 µM 96% | [4]; at 50.0 µM 87.5% | [4]; at 100.0 µM 95% | [5]; at 33.0 µM 97% | [5]; at 100.0 µM 90% | [6]; [16] 96% | [6]; [17] 96% | [6]; at 50.0 µM 84.1% | [7]; at 33.0 µM 96% | [7]; at 100.0 µM 94% | [8]; [16] 95% | [8]; [17] 95% | [8]; at 50.0 µM 81% | [9]; [16] 96% | [9]; at 33.0 µM 98% | [9]; [17] 98% | [9]; at 50.0 µM 86% | [9]; at 100.0 µM 96% | [10]; at 33.0 µM 98% | [10]; at 100.0 µM 96% | [11]; at 33.0 µM 97% | [11]; at 100.0 µM 92% | [12]; at 33.0 µM 98% | [12]; at 100.0 µM 95% | [13]; [17] 83% | [13]; at 50.0 µM 87.8% | [14]; at 33.0 µM 98% | [14]; at 100.0 µM 96%

CC1C=CN(N(C)C)C2=C1C(=O)c1cnccc1C2=O (stereo not drawn)
inactive: [1]; at 1.2 µM -1% | [1]; at 3.7 µM 7% | [1]; at 11.0 µM 47% | [2]; at 1.2 µM -4% | [2]; at 3.7 µM 53% | [15]; at 1.2 µM -31% | [15]; at 3.7 µM 9% | [15]; at 11.0 µM 51% | [3]; at 1.2 µM 31% | [3]; at 3.7 µM 68% | [4]; at 1.2 µM -36% | [4]; at 3.7 µM -23% | [4]; [16] 30% | [4]; at 11.0 µM 49% | [5]; at 1.2 µM -70% | [5]; at 3.7 µM -31% | [5]; at 11.0 µM 46% | [7]; at 1.2 µM -11% | [7]; at 3.7 µM 10% | [7]; at 11.0 µM 49% | [8]; [16] 25% | [8]; [17] -18% | [9]; at 1.2 µM -38% | [9]; at 3.7 µM -8% | [9]; [16] 12% | [9]; at 11.0 µM 46% | [9]; [17] 6% | [10]; at 1.2 µM 5% | [10]; at 3.7 µM 6% | [10]; at 11.0 µM 43% | [11]; at 1.2 µM -48% | [11]; at 3.7 µM -23% | [11]; at 11.0 µM 40% | [12]; at 1.2 µM 41% | [12]; at 3.7 µM 46% | [12]; at 11.0 µM 65%
active: [1]; at 33.0 µM 83% | [1]; at 100.0 µM 96% | [2]; at 11.0 µM 82% | [2]; at 33.0 µM 91% | [2]; at 100.0 µM 93% | [15]; at 33.0 µM 87% | [15]; at 100.0 µM 96% | [3]; [16] 81% | [3]; at 11.0 µM 86% | [3]; at 33.0 µM 93% | [3]; [17] 93% | [3]; at 50.0 µM 85% | [3]; at 100.0 µM 96% | [4]; at 33.0 µM 86% | [4]; [17] 95% | [4]; at 50.0 µM 92.2% | [4]; at 100.0 µM 96% | [5]; at 33.0 µM 89% | [5]; at 100.0 µM 95% | [7]; at 33.0 µM 90% | [7]; at 100.0 µM 93% | [8]; at 50.0 µM 87.8% | [9]; at 33.0 µM 89% | [9]; at 50.0 µM 85.2% | [9]; at 100.0 µM 97% | [10]; at 33.0 µM 90% | [10]; at 100.0 µM 96% | [11]; at 33.0 µM 89% | [11]; at 100.0 µM 97% | [12]; at 33.0 µM 93% | [12]; at 100.0 µM 96% | [13]; [16] 83% | [13]; [17] 95% | [13]; at 50.0 µM 89.8%

Cc1nc2ccc(Br)cc2c(=O)n1-c1ccc(NC2OCC(O)C(O)C2O)cc1 (stereo not drawn)
active: [1]; at 100.0 µM 70% | [3]; at 100.0 µM 86% | [4]; at 100.0 µM 90%
inactive: [1]; at 1.2 µM 3% | [1]; at 3.7 µM 9% | [1]; at 11.0 µM 12% | [1]; at 33.0 µM 32% | [2]; at 1.2 µM 1% | [2]; at 3.7 µM -1% | [2]; at 11.0 µM -1% | [2]; at 33.0 µM 5% | [2]; at 100.0 µM 13% | [3]; at 1.2 µM -3% | [3]; at 3.7 µM 17% | [3]; [16] 11% | [3]; at 11.0 µM 14% | [3]; at 33.0 µM 53% | [3]; [17] 0% | [3]; at 50.0 µM 62.1% and 46.9% | [4]; at 1.2 µM 12% | [4]; at 3.7 µM 14% | [4]; [16] 1% | [4]; at 11.0 µM 23% | [4]; at 33.0 µM 54% | [4]; [17] 45% | [4]; at 50.0 µM 38.2% and 56.2% | [5]; at 1.2 µM 4% | [5]; at 3.7 µM 5% | [5]; at 11.0 µM 14% | [5]; at 33.0 µM 32%

Source: PubChem BioAssay (NCI)
